# Records with an inconclusive call do not appear. Where a call stands in place of a potency, no number is given. Activity calls are given as the source filed them. Unless noted, calls come from the whole dose curve; as a rule, active = well fitted curve in the direction sought with a large enough effect; inconclusive = small, poorly fitted or top-dose-only effect, or another doubt; inactive = no such curve, though single readings can be large; an effect the other way counts as inactive or inconclusive.
# How the values were obtained:
# [1] = molecular target: Glucocorticoid receptor (Homo sapiens) (UniProt P04150); test: GR-GFP Redistribution (AID 450;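 active = compounds whose dose series gives a full or clear partial fitted curve of increased nuclear translocation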; note: potency is the fitted concentration of half-maximal effect); conditions: U2OS GR-GFP nuclear translocation, laser cytometry, 2 h
# [2] = molecular target: Glucocorticoid receptor (Homo sapiens) (UniProt P04150); test: GR-EFC Redistribution (AID 451; calls by dose curve; note: potency is the fitted concentration of half-maximal effect); conditions: CHO-K1 GR-EFC translocation, beta-gal luminescence, 2 h
# In short: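 CHO-K1 cells expressing nuclear EA and GR-ED fragments of b-gal; compounds titrated up to 46 uM final, 2 h at 37 C. GR nuclear translocation read as complemented b-gal luminescence after 1 h RT detection.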
# [3] = molecular target: Mitogen-activated protein kinase 10 (Mus musculus) (UniProt Q61831); test: JNK3 AlphaScreen Assay (AID 530; active = well fitted curve in either direction with a large enough effect, not every such curve was filed as active;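 note: kinase came from lysate of stimulated human HepG2 cells; signal reports phosphorylation of biotinylated GST-cJun 1-79 at Ser73 with 10 µM ATP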)
# In short: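 Activity was read by AlphaScreen after JNK3-containing HepG2 lysate (cytokine pre-activated) phosphorylated biotinylated GST-cJun with 10 uM ATP at room temperature. Phospho-Ser73 cJun antibody with Protein-A acceptor beads provided detection.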
# [4] = molecular target: Cytochrome P450 3A4 (Homo sapiens) (UniProt P08684); test: qHTS Assay for Inhibitors and Substrates of Cytochrome P450 3A4 (AID 884); note: nearly all actives have a fitted effect of over 50% in size; note: potency is the fitted concentration of half-maximal effect
# In short: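 Luminescent readout of luciferin produced by CYP3A4 (20 nM) dealkylation of Luciferin-PPXE, 25 uM (its KM). NADPH-driven reaction ran 60 min at RT after 10 min compound preincubation; data scaled to 57 uM ketoconazole as 100% inhibition.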
# [5] = molecular target: Cytochrome P450 3A4 (Homo sapiens) (UniProt P08684); test: qHTS Assay for Activators of Cytochrome P450 3A4 (AID 885); note: nearly all actives have a fitted effect of over 65% in size; note: potency is the fitted concentration of half-maximal effect
# In short: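 Activators are scored by enhanced luminescence from CYP3A4 conversion of luciferin-PPXE (25uM, equal to KM) to luciferin, after 60 min at RT with an NADPH-regenerating system.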
# [6] = molecular target: Ubiquitin carboxyl-terminal hydrolase 1 (Homo sapiens) (UniProt O94782); test: Inhibitors of USP1/UAF1: Pilot qHTS (AID 504865); note: nearly all actives have a fitted effect of over 35% in size; note: potency is the fitted concentration of half-maximal effect
# In short: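 USP1/UAF1 complex (1nM) preincubated with compound 15 min at room temperature, then Ub-Rho substrate (150nM final) added. Fluorescence read kinetically at 480/540 nm, 6 reads every 60 seconds. Buffer: 50mM HEPES pH 7.8, 0.5mM EDTA, 0.1 mg/ml BSA, 1mM TCEP, 0.01% Tween-20.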
# [7] = molecular target: DNA dC->dU-editing enzyme APOBEC-3G (Homo sapiens) (UniProt Q9HC16); test: qHTS for inhibitors of Vif-A3G interactions: Validation (AID 588379)
# In short: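 Yellow fluorescence (Ex 488, Em 500-530) of Vif-coexpressing HeLa A3G-eYFP cells, scanned by Acumen cytometer, reports blocked A3G degradation. Cells plated at 700/well overnight at 37 deg C before compound addition, then a further overnight compound incubation at 37 deg C.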
# [8] = tested on: Zika virus NS2B-NS3 protease; test: Primary screen GU AMC qHTS for Zika virus inhibitors (AID 1347154); note: nearly all actives have a fitted effect of over 70% in size
# In short: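 Unlinked Zika NS2B hydrophilic domain–NS3 protease complex at 25 nM in 10 mM Tris-HCl pH 8.0, 0.01% Tween 20, with an AMC peptide substrate. Fluorescence change (340/450 nm) over 15 min at room temperature, normalized to controls, fitted to 4-parameter Hill.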
# [9] = Confirmation and Secondary Assay for Modulators of Hemoglobin Beta Chain Splicing at IVS2 654 locus (AID 910);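 note: HeLa cells stably carrying EGFP split by mutant beta-globin IVS2-654 intron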
# In short: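 HeLa cells stably expressing EGFP interrupted by β-globin IVS2-654 intron, seeded overnight in Opti-MEM/2% FCS, then treated 2 days at 37 °C. Restored splicing read as total peak GFP intensity per well by laser scanning cytometry (488 nm excitation, 500–520 nm emission); 500 nM antisense PNA as control.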
# [10] = Confirmation and Secondary Assay for Modulators of Hemoglobin Beta Chain Splicing at IVS2 705 locus (AID 930);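 note: HeLa cells stably expressing the EGFP-705 splicing reporter; GFP fluorescence per well restored by corrected splicing of the IVS2-705 intron in EGFP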
# In short: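 Secondary splice-site specificity test uses HeLa expressing CMV-driven EGFP interrupted by IVS2-705; cells were treated 2 days at 37C with 500 nM antisense PNA as positive control.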
# [11] = Confirmatory screen GU Rhodamine qHTS for Zika virus inhibitors qHTS (AID 1347157); note: nearly all actives have a fitted effect of over 70% in size
# In short: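 Buffer 10 mM Tris-HCl pH 8.0, 0.01% Tween 20. Unlinked protease 25 nM; compound preincubation 15 min, RT, protected from light. Substrate Rhod110, 1.5 microM; ~15% conversion in 15 min.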
# [12] = molecular target: 3',5'-cyclic-AMP phosphodiesterase 4B (Homo sapiens) (UniProt Q07343); test: qHTS Assay for Inhibitors of PDE-IV (AID 607; active = well fitted activation curve with a large enough effect in the main read-out, with a control signal flat, not every such curve was filed as active)
# In short: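 The readout is membrane depolarisation from a cAMP-sensing CNG channel, detected with a potential dye at ex 535/em 590. Cells were HEK293-derived (endogenous PDE-IV) at 1000 cells/well, titrated up to 22.9 uM final.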
# [13] = qHTS profiling for inhibitors of Plasmodium falciparum (3D7) proliferation (AID 743322);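 note: infected erythrocytes exposed to compound for 72 h before lysis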; conditions: P. falciparum 3D7 proliferation; at 28.7 µM (top of the series)
# In short: (§1)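 Parasite DNA was quantified by SYBR Green I fluorescence (ex 485, em 535 nm) after overnight lysis in saponin/Triton buffer at room temperature. Cultures at 0.3% parasitemia and 2.5% hematocrit were first exposed to compound for 72 h at 37 C; signals were normalised to artemisinin (0.29 uM) and vehicle wells.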
# [14] = qHTS profiling for inhibitors of Plasmodium falciparum (DD2) proliferation (AID 743323; call rule not given here); conditions: lower = more inhibition; at 28.7 µM (top of the series)
# In short: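 1536-well qHTS; infected RBCs 0.3% parasitemia/2.5% Hct final; cpd 72 h 37 C 5% CO2; lysis buffer + SYBR Green I, o/n RT dark; FI 485/535; norm. to 0.29 uM artemisinin and DMSO, plate-stack corrected.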
# [15] = qHTS profiling for inhibitors of Plasmodium falciparum (HB3) proliferation (AID 743324); conditions: Plasmodium falciparum HB3 blood-stage proliferation; at 28.7 µM (top of the series)
# In short: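 SYBR Green fluorescence (485 ex/535 em) of lysed cultures, incubated overnight at room temperature in the dark, quantifies parasite DNA. Infected erythrocytes at 0.3% parasitemia and 2.5% hematocrit were exposed 72 h; values normalized to DMSO and 0.29 uM artemisinin controls.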
# [16] = qHTS profiling of the MIPE4 collection as inhibitors of Plasmodium falciparum (3D7) proliferation (AID 743344; call rule not given here); conditions: P. falciparum 3D7 in erythrocytes, SYBR Green DNA fluorescence, 72 h; at 28.5 µM (top of the series)
# In short: as §1
# [17] = qHTS profiling of the MIPE4 collection as inhibitors of Plasmodium falciparum (DD2) proliferation (AID 743345; call rule not given here); conditions: P. falciparum Dd2 in erythrocytes, SYBR Green DNA, 72 h; at 28.5 µM (top of the series)
# In short: as §1
# [18] = qHTS profiling of the MIPE4 collection as inhibitors of Plasmodium falciparum (DD2) proliferation (Rep 2) (AID 743346; call rule not given here); conditions: P. falciparum Dd2 in erythrocytes, SYBR Green DNA, 72 h; at 28.5 µM (top of the series)
# In short: as §1
# [19] = qHTS profiling of the MIPE4 collection as inhibitors of Plasmodium falciparum (HB3) proliferation (AID 743347; call rule not given here); conditions: P. falciparum HB3 in erythrocytes, SYBR Green DNA, 72 h; at 28.5 µM (top of the series)
# In short: as §1
# [20] = molecular target: Cytochrome P450 2C9 (Homo sapiens) (UniProt P11712); test: qHTS Assay for Inhibitors and Substrates of Cytochrome P450 2C9 (AID 883); note: nearly all actives have a fitted effect of over 60% in size
# In short: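 Signal: luciferase luminescence reporting luciferin produced by CYP2C9. Conditions: 10nM enzyme, Luciferin-H 100uM at KM, 25mM KPO4, 37C, 60 min NADPH-driven reaction. Reference: 57uM sulphaphenazole as 100% inhibition.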
# [21] = molecular target: Cytochrome P450 2D6 (Homo sapiens) (UniProt P10635); test: qHTS Assay for Inhibitors and Substrates of Cytochrome P450 2D6 (AID 891); note: potency is the fitted concentration of half-maximal effect; nearly all actives have a fitted effect of over 60% in size
# In short: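 Luminescent read-out of luciferin formed by 5 nM human CYP2D6 demethylating 30 uM Luciferin-ME EGE (Km level) over 60 min at room temperature after NADPH regeneration addition. Data normalized to full inhibition by 1.43 uM quinidine.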
# Chain of Glucocorticoid receptor (Homo sapiens) (P04150 whole entry, looked up, the tested form may be a part): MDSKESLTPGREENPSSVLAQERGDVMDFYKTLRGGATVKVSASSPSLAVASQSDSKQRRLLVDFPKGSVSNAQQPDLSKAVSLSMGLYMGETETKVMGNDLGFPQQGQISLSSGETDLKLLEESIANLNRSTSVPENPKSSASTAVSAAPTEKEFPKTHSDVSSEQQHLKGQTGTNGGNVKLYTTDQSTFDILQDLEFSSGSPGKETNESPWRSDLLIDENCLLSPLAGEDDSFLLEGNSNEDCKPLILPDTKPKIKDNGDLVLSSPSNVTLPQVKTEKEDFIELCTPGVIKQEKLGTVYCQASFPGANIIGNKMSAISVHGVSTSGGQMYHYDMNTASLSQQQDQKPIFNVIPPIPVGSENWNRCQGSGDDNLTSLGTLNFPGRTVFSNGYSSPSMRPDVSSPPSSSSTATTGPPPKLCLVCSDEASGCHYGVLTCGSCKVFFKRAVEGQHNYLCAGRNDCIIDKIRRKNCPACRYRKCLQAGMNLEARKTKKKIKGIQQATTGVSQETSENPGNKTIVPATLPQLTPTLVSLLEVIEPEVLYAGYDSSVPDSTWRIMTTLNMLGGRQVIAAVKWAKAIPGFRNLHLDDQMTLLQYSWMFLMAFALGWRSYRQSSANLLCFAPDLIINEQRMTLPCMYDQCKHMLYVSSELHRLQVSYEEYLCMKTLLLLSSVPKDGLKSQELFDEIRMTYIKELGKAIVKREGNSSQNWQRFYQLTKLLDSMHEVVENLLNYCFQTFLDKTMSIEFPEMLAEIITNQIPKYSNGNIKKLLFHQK
# Chain of Cytochrome P450 3A4 (Homo sapiens) (P08684 whole entry, looked up): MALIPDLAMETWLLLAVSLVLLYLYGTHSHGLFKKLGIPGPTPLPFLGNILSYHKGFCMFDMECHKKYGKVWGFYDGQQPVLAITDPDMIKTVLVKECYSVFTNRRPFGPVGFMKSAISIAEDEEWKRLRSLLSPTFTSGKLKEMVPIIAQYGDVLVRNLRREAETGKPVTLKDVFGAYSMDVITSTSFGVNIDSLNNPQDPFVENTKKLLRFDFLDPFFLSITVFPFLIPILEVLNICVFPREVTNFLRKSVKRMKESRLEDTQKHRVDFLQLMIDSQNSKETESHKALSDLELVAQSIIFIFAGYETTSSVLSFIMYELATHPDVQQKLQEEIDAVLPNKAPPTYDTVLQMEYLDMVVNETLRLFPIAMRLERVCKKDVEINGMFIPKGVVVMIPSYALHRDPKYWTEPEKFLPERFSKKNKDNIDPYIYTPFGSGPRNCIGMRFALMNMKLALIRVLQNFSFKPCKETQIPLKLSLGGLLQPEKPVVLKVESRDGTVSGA
# Chain of Ubiquitin carboxyl-terminal hydrolase 1 (Homo sapiens) (O94782 whole entry, looked up): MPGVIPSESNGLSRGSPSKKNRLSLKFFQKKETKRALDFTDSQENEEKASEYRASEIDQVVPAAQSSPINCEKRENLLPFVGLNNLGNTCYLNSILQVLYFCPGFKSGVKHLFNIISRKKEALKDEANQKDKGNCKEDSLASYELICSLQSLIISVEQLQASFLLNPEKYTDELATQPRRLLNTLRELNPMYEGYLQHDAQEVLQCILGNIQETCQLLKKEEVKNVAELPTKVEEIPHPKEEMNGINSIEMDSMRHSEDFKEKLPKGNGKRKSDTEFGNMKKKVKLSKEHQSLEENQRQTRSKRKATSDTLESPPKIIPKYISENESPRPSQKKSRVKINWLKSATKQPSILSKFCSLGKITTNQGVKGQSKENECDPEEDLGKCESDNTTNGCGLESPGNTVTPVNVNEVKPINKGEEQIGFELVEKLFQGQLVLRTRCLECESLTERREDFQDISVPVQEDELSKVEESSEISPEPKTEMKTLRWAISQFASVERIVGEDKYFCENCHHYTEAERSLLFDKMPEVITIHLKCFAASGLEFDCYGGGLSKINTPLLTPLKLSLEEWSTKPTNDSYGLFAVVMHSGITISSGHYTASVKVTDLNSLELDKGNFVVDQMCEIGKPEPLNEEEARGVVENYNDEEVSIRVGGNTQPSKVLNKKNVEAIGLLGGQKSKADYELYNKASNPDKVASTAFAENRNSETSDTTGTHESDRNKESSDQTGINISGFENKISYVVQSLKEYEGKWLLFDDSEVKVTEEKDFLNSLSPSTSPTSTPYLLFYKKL
# Chain of DNA dC->dU-editing enzyme APOBEC-3G (Homo sapiens) (Q9HC16 whole entry, looked up): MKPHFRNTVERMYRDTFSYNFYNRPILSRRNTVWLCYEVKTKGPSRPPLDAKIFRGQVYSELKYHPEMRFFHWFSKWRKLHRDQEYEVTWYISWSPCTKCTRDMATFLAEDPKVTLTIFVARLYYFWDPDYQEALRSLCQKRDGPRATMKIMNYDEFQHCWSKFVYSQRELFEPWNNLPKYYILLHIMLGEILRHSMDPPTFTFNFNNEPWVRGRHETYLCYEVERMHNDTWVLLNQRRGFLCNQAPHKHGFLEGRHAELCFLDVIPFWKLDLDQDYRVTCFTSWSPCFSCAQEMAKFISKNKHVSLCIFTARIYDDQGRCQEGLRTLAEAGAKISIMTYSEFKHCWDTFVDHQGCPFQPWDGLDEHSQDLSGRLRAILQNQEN
# Chain of Cytochrome P450 2C9 (Homo sapiens) (P11712 whole entry, looked up): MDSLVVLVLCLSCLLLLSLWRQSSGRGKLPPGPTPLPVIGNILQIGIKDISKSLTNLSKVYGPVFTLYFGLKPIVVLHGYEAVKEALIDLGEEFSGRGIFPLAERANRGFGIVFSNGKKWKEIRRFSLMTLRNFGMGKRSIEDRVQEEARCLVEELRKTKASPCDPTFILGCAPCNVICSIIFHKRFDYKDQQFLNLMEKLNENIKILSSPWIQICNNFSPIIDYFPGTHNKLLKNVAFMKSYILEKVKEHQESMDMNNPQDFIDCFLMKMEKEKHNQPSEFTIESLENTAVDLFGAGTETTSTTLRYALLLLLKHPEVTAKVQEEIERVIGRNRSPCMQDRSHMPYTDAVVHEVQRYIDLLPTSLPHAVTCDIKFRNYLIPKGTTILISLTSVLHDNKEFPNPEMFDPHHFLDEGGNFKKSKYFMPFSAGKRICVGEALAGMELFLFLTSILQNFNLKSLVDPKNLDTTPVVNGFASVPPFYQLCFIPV
# Chain of Cytochrome P450 2D6 (Homo sapiens) (P10635 whole entry, looked up): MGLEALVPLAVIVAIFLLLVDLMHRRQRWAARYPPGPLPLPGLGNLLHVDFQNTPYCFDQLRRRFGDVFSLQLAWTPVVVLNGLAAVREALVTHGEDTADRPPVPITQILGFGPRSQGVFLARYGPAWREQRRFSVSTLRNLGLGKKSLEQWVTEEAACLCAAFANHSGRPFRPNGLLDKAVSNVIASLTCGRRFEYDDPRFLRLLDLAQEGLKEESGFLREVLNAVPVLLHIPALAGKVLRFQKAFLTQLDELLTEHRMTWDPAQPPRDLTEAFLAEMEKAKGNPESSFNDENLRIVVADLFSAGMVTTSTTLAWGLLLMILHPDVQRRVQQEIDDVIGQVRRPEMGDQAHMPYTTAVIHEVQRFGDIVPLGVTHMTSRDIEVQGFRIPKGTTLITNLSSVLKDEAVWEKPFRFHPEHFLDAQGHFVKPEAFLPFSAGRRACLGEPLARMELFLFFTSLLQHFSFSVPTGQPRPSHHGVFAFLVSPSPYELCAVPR
# Chain of 3',5'-cyclic-AMP phosphodiesterase 4B (Homo sapiens) (Q07343 whole entry, looked up): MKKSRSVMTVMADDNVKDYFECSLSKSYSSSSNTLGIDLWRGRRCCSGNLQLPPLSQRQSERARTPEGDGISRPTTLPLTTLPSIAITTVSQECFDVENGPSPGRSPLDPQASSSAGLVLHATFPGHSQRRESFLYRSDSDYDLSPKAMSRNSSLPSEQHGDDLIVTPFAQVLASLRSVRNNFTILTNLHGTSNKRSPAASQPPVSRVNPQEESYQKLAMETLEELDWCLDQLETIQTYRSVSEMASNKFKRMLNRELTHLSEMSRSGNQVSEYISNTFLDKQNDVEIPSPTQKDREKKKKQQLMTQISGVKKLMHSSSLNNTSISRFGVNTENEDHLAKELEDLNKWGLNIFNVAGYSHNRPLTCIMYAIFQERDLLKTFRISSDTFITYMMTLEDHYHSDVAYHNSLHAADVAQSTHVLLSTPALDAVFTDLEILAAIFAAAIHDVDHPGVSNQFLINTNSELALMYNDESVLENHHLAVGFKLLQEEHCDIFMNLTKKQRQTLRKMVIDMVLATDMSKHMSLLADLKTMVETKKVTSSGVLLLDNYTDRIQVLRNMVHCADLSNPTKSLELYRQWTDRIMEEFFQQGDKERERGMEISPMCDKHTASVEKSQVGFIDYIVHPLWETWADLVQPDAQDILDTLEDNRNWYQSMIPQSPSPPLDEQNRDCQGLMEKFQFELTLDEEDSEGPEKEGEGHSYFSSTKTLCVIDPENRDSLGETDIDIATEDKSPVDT
structure (smiles),measurement,setting,value
Cc1c(C2CCN(CCc3ccccc3)CC2)noc1-c1ccc(Cl)cc1,Potency,[1],> 46 µM (inactive)
same,Potency,[2],> 46 µM (inactive)
same,Potency,[3],inactive
same,Potency,[4],inactive
same,Potency,[5],15.8 µM (active)
same,Potency,[6],inactive
same,Potency,[7],inactive
same,Potency,[8],inactive
COc1ccccc1CC(=N)N1C[C@@H]2C(=O)CCC(c3ccccc3)(c3ccccc3)[C@@H]2C1,Potency,[1],> 46 µM (inactive)
same,Potency,[2],> 46 µM (inactive)
same,Potency,[3],inactive
same,Potency,[4],3.16 µM (active)
same,Potency,[5],inactive
same,Potency,[7],inactive
same,Potency,[8],inactive
COc1ccc2cc(C(C)C(=O)O)ccc2c1 (stereo unspecified),outcome,[9],inactive
same,outcome,[10],inactive
same,Potency,[8],inactive
O=C(COC(=O)c1cccc(NC(=O)c2ccc(Br)cc2)c1)c1ccc(Br)cc1,Potency,[11],inactive
Cc1c[nH]c(=O)n(CCCN2CCN(c3ccccc3OCC(F)(F)F)CC2)c1=O,Potency,[1],> 46 µM (inactive)
same,Potency,[2],> 46 µM (inactive)
same,Potency,[3],inactive
same,Potency,[12],inactive
same,Potency,[6],inactive
same,Potency,[7],inactive
same,Potency,[8],inactive
CC(C)(C)c1ccc(C(=O)Nc2ccc(C(=O)OCc3cc(=O)n4ccsc4n3)cc2)cc1,Potency,[11],inactive
CC(C)N=C(N)N=C(N)Nc1ccc(Cl)cc1,remaining parasite growth % (stronger effect = lower value),[13],-0.519%
same,"activity, percent of control",[14],0.237%
same,"remaining proliferation (% of control), lower = more inhibition",[15],0.187%
same,"parasite growth, % of DMSO control",[16],5.61%
same,"parasite growth remaining, % of DMSO control (lower = more inhibition)",[17],7.67%
same,"parasite growth, % of control (lower = inhibition)",[18],12.7%
same,"growth, % of control",[19],3.71%
same,Potency,[8],inactive
COc1ccc2cccc(N3CCN(CCNC(=O)c4ccc(F)cc4)CC3)c2c1,Potency,[2],> 46 µM (inactive)
same,Potency,[3],inactive
same,Potency,[7],inactive
same,Potency,[8],inactive
CCCCCCCC/C=C\CCCCCCCC(=O)N[C@@H](CO)Cc1ccc(O)cc1,Potency,[1],> 46 µM (inactive)
same,Potency,[2],> 46 µM (inactive)
same,Potency,[20],inactive
same,Potency,[5],inactive
same,Potency,[6],22.4 µM (active)
same,Potency,[7],inactive
same,Potency,[8],inactive
O=C1CC2(CCCC2)CC(=O)N1CCCCNC[C@H]1COc2ccccc2O1,Potency,[2],> 46 µM (inactive)
same,Potency,[3],inactive
same,Potency,[4],0.631 µM (active)
same,Potency,[5],inactive
same,Potency,[21],5.01 µM (active)
same,Potency,[6],inactive
same,Potency,[7],inactive
same,Potency,[8],inactive
O=C1c2ccccc2C(Cc2ccncc2)(Cc2ccncc2)c2ccccc21,Potency,[1],> 46 µM (inactive)
same,Potency,[2],> 46 µM (inactive)
same,Potency,[3],inactive
same,Potency,[4],0.501 µM (active)
same,Potency,[5],inactive
same,Potency,[6],inactive
same,Potency,[7],inactive
same,Potency,[8],inactive
CCc1nn2c(=O)cc(COC(=O)c3ccccc3NC(=O)c3ccc(C(C)(C)C)cc3)nc2s1,Potency,[11],inactive
Cc1cccc(CCN2CCC(C(=O)c3ccc(NS(C)(=O)=O)cc3)CC2)n1,Potency,[6],inactive
same,Potency,[7],inactive
same,Potency,[8],inactive
